# Data taken from the supplement of paper PMC6555819.
# Columns and labels:
# Assay in all cases: PBM binding z-score (relative to random genomic background probes); higher = stronger binding; sequences stand for … in GC…GCGATTGACAGCGTAGAATGAAGG
# [1] = tested on: PPARg:RXRa DBDmut IVT, anti-RXR (DBD mutation: RXRa K156A/R161A, NR concentration 270 nM, RXRa partner concentration 90 nM)
# Outline: (§1)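 Random background probes are the reference for binding z-scores. These scores derive from regression-normalized fluorescence on custom Agilent 4×180K protein-binding microarrays incubated 1 h with ligand-free nuclear receptor dimers. Binding was detected with antibodies against each partner (one per run).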
# [2] = tested on: PPARg:RXRa IVT, anti-PPARg (NR concentration 270 nM, RXRa partner concentration 90 nM)
# Outline: as §1
# [3] = tested on: PPARg DBDmut:RXRa IVT, anti-PPARg (DBD mutation: PPARg1 K132A/R137A, NR concentration 270 nM, RXRa partner concentration 90 nM)
# Outline: as §1
# [4] = tested on: PPARg DBDmut IVT, anti-PPARg (DBD mutation: PPARg1 K132A/R137A, NR concentration 270 nM)
# Outline: as §1
# [5] = tested on: PPARg homodimer (NR concentration 180 nM)
# Outline: as §1
# [6] = tested on: PXR:RXRa (NR concentration 270 nM, RXRa partner concentration 90 nM)
# Outline: as §1
# [7] = tested on: PXR homodimer (NR concentration 270 nM)
# Outline: as §1
# [8] = tested on: RARa:RXR (NR concentration 270 nM, RXRa partner concentration 90 nM)
# Outline: as §1
# [9] = tested on: RARa homodimer (NR concentration 270 nM)
# Outline: as §1
# [10] = tested on: RARb:RXRa (NR concentration 270 nM, RXRa partner concentration 90 nM)
# Outline: as §1
sequence,measurement,setting,value
CAAACTAGGTCAAAGGTCAAAGTGGAGCCAACCA,PBM binding z-score,[1],8.72
same,PBM binding z-score,[2],9.15
same,PBM binding z-score,[3],3.29
same,PBM binding z-score,[4],1.05
same,PBM binding z-score,[5],7.6
same,PBM binding z-score,[6],7.01
same,PBM binding z-score,[7],2.04
same,PBM binding z-score,[8],8.86
same,PBM binding z-score,[9],5.25
same,PBM binding z-score,[10],5.8
GCGACTGGGGCATCAGGAGGTTACCATAACTTAA,PBM binding z-score,[1],3.82
same,PBM binding z-score,[2],3.59
same,PBM binding z-score,[3],-0.435
same,PBM binding z-score,[4],-0.747
same,PBM binding z-score,[5],0.816
same,PBM binding z-score,[6],0.63
same,PBM binding z-score,[7],-0.0464
same,PBM binding z-score,[8],1.16
same,PBM binding z-score,[9],-0.466
same,PBM binding z-score,[10],1.21
TCATATAGGTAAGACAGGTGAAAGTCGGCATCTA,PBM binding z-score,[1],3.27
same,PBM binding z-score,[2],2.39
same,PBM binding z-score,[3],0.585
same,PBM binding z-score,[4],1.03
same,PBM binding z-score,[5],0.477
same,PBM binding z-score,[6],0.625
same,PBM binding z-score,[7],0.645
same,PBM binding z-score,[8],0.925
same,PBM binding z-score,[9],1.31
same,PBM binding z-score,[10],0.61
CCGACTGGGGCACAAGGTTACCATAAGCCAGCCC,PBM binding z-score,[1],3.82
same,PBM binding z-score,[2],4.45
same,PBM binding z-score,[3],-0.334
same,PBM binding z-score,[4],-0.282
same,PBM binding z-score,[5],1.62
same,PBM binding z-score,[6],0.226
same,PBM binding z-score,[7],-0.93
same,PBM binding z-score,[8],0.828
same,PBM binding z-score,[9],-0.242
same,PBM binding z-score,[10],1.46
TCTATTAGTTGATTAAGGCAACCGAAACAGCGGA,PBM binding z-score,[1],2.31
same,PBM binding z-score,[2],0.341
same,PBM binding z-score,[3],1.4
same,PBM binding z-score,[4],0.689
same,PBM binding z-score,[5],0.977
same,PBM binding z-score,[6],0.454
same,PBM binding z-score,[7],0.378
same,PBM binding z-score,[8],0.873
same,PBM binding z-score,[9],1.34
same,PBM binding z-score,[10],0.0773
ATACCAAGGTGATCGTGAGGTCGTTGATACTAAC,PBM binding z-score,[1],0.604
same,PBM binding z-score,[2],1.28
same,PBM binding z-score,[3],0.214
same,PBM binding z-score,[4],0.382
same,PBM binding z-score,[5],1.03
same,PBM binding z-score,[6],2.86
same,PBM binding z-score,[7],1.53
same,PBM binding z-score,[8],1.82
same,PBM binding z-score,[9],0.745
same,PBM binding z-score,[10],1.42
CGTCCAAGTTCATAGGAGGTCAGTGAAGACAGAT,PBM binding z-score,[1],0.698
same,PBM binding z-score,[2],1.81
same,PBM binding z-score,[3],0.494
same,PBM binding z-score,[4],0.544
same,PBM binding z-score,[5],3.04
same,PBM binding z-score,[6],6.14
same,PBM binding z-score,[7],9.37
same,PBM binding z-score,[8],4.07
same,PBM binding z-score,[9],1.68
same,PBM binding z-score,[10],4.14
CCAGACACGTGAGAAGGTAACTCAGCCTCGATTA,PBM binding z-score,[1],-0.227
same,PBM binding z-score,[2],-0.531
same,PBM binding z-score,[3],-0.51
same,PBM binding z-score,[4],-0.51
same,PBM binding z-score,[5],0.168
same,PBM binding z-score,[6],-0.212
same,PBM binding z-score,[7],0.145
same,PBM binding z-score,[8],-0.206
same,PBM binding z-score,[9],0.356
same,PBM binding z-score,[10],-0.318
TCTAATAGTTGAAGGGCAACCGACGAGTCCGTTT,PBM binding z-score,[1],2.21
same,PBM binding z-score,[2],0.129
same,PBM binding z-score,[3],1.32
same,PBM binding z-score,[4],0.0205
same,PBM binding z-score,[5],0.705
same,PBM binding z-score,[6],0.839
same,PBM binding z-score,[7],0.503
same,PBM binding z-score,[8],0.712
same,PBM binding z-score,[9],-0.387
same,PBM binding z-score,[10],1.53
TCTTGTAGATCACTAGAGGTTAAGAAAGTGCGCT,PBM binding z-score,[1],1.81
same,PBM binding z-score,[2],1.16
same,PBM binding z-score,[3],1.46
same,PBM binding z-score,[4],0.897
same,PBM binding z-score,[5],0.0426
same,PBM binding z-score,[6],3.04
same,PBM binding z-score,[7],0.56
same,PBM binding z-score,[8],1.74
same,PBM binding z-score,[9],0.205
same,PBM binding z-score,[10],1.03
CGAACTACGTCATTGACAGGACAGTGAATAGTAA,PBM binding z-score,[1],-0.246
same,PBM binding z-score,[2],-0.155
same,PBM binding z-score,[3],0.611
same,PBM binding z-score,[4],0.69
same,PBM binding z-score,[5],0.0858
same,PBM binding z-score,[6],-0.217
same,PBM binding z-score,[7],0.0481
same,PBM binding z-score,[8],-0.22
same,PBM binding z-score,[9],0.592
same,PBM binding z-score,[10],-0.0589
ATCTCTAGGTAAAGATAGTGCAGTGAATGCAAAT,PBM binding z-score,[1],1.33
same,PBM binding z-score,[2],1.62
same,PBM binding z-score,[3],0.773
same,PBM binding z-score,[4],0.751
same,PBM binding z-score,[5],-0.52
same,PBM binding z-score,[6],-0.0642
same,PBM binding z-score,[7],-0.041
same,PBM binding z-score,[8],0.189
same,PBM binding z-score,[9],0.661
same,PBM binding z-score,[10],-0.164
GATACCGGGTCAGCTAGAGGCCAGAGTATGGAAA,PBM binding z-score,[1],0.693
same,PBM binding z-score,[2],2.49
same,PBM binding z-score,[3],-0.62
same,PBM binding z-score,[4],-0.769
same,PBM binding z-score,[5],1.94
same,PBM binding z-score,[6],2.41
same,PBM binding z-score,[7],-0.56
same,PBM binding z-score,[8],3.53
same,PBM binding z-score,[9],-0.152
same,PBM binding z-score,[10],3.28
GCTTACGGGTCAAAGGTTATATCATGAATAGAAT,PBM binding z-score,[1],4.73
same,PBM binding z-score,[2],5.93
same,PBM binding z-score,[3],2.65
same,PBM binding z-score,[4],2.07
same,PBM binding z-score,[5],4.59
same,PBM binding z-score,[6],6.41
same,PBM binding z-score,[7],0.529
same,PBM binding z-score,[8],8.44
same,PBM binding z-score,[9],1.02
same,PBM binding z-score,[10],4.55
TCTTGTAGATCAACAGGAGGTTGAGAAAGATCGA,PBM binding z-score,[1],1.36
same,PBM binding z-score,[2],0.267
same,PBM binding z-score,[3],0.852
same,PBM binding z-score,[4],-0.116
same,PBM binding z-score,[5],-0.716
same,PBM binding z-score,[6],0.0835
same,PBM binding z-score,[7],-0.557
same,PBM binding z-score,[8],0.0993
same,PBM binding z-score,[9],-0.378
same,PBM binding z-score,[10],-0.147
ATATGTAGGTTAGCTCGGGTCATTCAGACTAGGC,PBM binding z-score,[1],6.41
same,PBM binding z-score,[2],6.32
same,PBM binding z-score,[3],1.69
same,PBM binding z-score,[4],1.22
same,PBM binding z-score,[5],2.02
same,PBM binding z-score,[6],4.79
same,PBM binding z-score,[7],1.22
same,PBM binding z-score,[8],3.11
same,PBM binding z-score,[9],0.826
same,PBM binding z-score,[10],2.09
TCTTGTAGATCAAGCAGGTTAAAAAAGCCTGAGT,PBM binding z-score,[1],1.71
same,PBM binding z-score,[2],0.721
same,PBM binding z-score,[3],0.175
same,PBM binding z-score,[4],0.427
same,PBM binding z-score,[5],0.249
same,PBM binding z-score,[6],0.876
same,PBM binding z-score,[7],0.157
same,PBM binding z-score,[8],0.523
same,PBM binding z-score,[9],0.0055
same,PBM binding z-score,[10],0.189
CAACCAAGGTGAACAAGGTCGTTGATTACTATTC,PBM binding z-score,[1],2.56
same,PBM binding z-score,[2],3.05
same,PBM binding z-score,[3],0.422
same,PBM binding z-score,[4],0.588
same,PBM binding z-score,[5],0.973
same,PBM binding z-score,[6],2.8
same,PBM binding z-score,[7],1.68
same,PBM binding z-score,[8],2.42
same,PBM binding z-score,[9],0.281
same,PBM binding z-score,[10],2.29
TCTTGTATATCAAAGGTTAAGAAAGCCGAAGCCT,PBM binding z-score,[1],1.87
same,PBM binding z-score,[2],2.65
same,PBM binding z-score,[3],0.898
same,PBM binding z-score,[4],0.823
same,PBM binding z-score,[5],1.29
same,PBM binding z-score,[6],1.93
same,PBM binding z-score,[7],0.544
same,PBM binding z-score,[8],2.96
same,PBM binding z-score,[9],0.898
same,PBM binding z-score,[10],2.22
AATACAGGTTCACTAGGCCAGAGTAGGTACGAAT,PBM binding z-score,[1],1.36
same,PBM binding z-score,[2],2.73
same,PBM binding z-score,[3],1.46
same,PBM binding z-score,[4],0.869
same,PBM binding z-score,[5],0.811
same,PBM binding z-score,[6],1.47
same,PBM binding z-score,[7],0.559
same,PBM binding z-score,[8],1.64
same,PBM binding z-score,[9],0.374
same,PBM binding z-score,[10],1.78
GATACAGGGTCAGCTAGAGGCCAGAGCATGGAAA,PBM binding z-score,[1],1.04
same,PBM binding z-score,[2],2.15
same,PBM binding z-score,[3],0.0195
same,PBM binding z-score,[4],-0.294
same,PBM binding z-score,[5],1.76
same,PBM binding z-score,[6],2.88
same,PBM binding z-score,[7],-0.095
same,PBM binding z-score,[8],4.33
same,PBM binding z-score,[9],-0.0795
same,PBM binding z-score,[10],4.16
TAACCTAGGTCATTGGGCCAGTATAGTACGCATC,PBM binding z-score,[1],4.7
same,PBM binding z-score,[2],5.03
same,PBM binding z-score,[3],1.2
same,PBM binding z-score,[4],0.368
same,PBM binding z-score,[5],1.68
same,PBM binding z-score,[6],2.09
same,PBM binding z-score,[7],0.379
same,PBM binding z-score,[8],2.92
same,PBM binding z-score,[9],0.714
same,PBM binding z-score,[10],3.88
CGAACTAGGTCAAGGAAAGTGAATCTCCGCACGC,PBM binding z-score,[1],7.89
same,PBM binding z-score,[2],8.29
same,PBM binding z-score,[3],1.18
same,PBM binding z-score,[4],0.515
same,PBM binding z-score,[5],1.22
same,PBM binding z-score,[6],0.813
same,PBM binding z-score,[7],-0.499
same,PBM binding z-score,[8],1.62
same,PBM binding z-score,[9],0.0155
same,PBM binding z-score,[10],3.9
